Screens (PubChem BioAssay)
Only some compounds are listed: those with a hit (about 2.4% of all), similar ones and a draw of the others.
Cruzain noTriton = qHTS Assay for Promiscuous and Specific Inhibitors of Cruzain (without detergent). Cruzipain (Trypanosoma cruzi), P25779. purified cruzain, Z-FR-AMC fluorescence, no detergent. Potency, µM, for inactives: max response, negative = inhibition, usual class: inhibitors. actives 2.3% (n = 200,000). AID 1476, 2009;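 note: plate controls were enzyme without inhibitor for no effect and buffer without enzyme for full effect; nearly all actives have a fitted effect of over 40% in size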
Target sequence (P25779 123-467 limits assumed): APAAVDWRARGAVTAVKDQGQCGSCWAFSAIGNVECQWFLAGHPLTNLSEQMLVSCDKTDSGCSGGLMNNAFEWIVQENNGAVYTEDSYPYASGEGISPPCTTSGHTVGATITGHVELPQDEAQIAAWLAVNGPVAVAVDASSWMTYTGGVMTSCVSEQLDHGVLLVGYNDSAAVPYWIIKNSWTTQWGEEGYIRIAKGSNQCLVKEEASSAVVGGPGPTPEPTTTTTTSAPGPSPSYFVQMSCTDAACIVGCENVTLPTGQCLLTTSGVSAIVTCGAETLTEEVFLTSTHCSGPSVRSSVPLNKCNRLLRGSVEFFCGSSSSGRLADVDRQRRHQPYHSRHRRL
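Purified cruzain at 1.5 nM, pre-incubated 15 min with compound at room temperature in 100 mM sodium acetate pH 5.5, 5 mM DTT, 0.00005% Triton X-100. Reaction started with 2 uM Z-FR-AMC; AMC fluorescence increase over 60 s gives rate.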
Cruzain Triton = qHTS Assay for Promiscuous and Specific Inhibitors of Cruzain (with detergent) | purified cruzain, Z-FR-AMC fluorescence, 0.01% Triton | actives 0.43% (n = 200,000) | Potency, µM, inactives show max response, negative = inhibition, actives largely listed as inhibitors | Cruzipain (Trypanosoma cruzi), P25779;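 note: plate controls were neutral wells for no effect and buffer without enzyme for full effect; nearly all actives have a fitted effect of over 40% in size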
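Cruzain (1.5 nM) preincubated 15 min at RT with compound in 100 mM sodium acetate pH 5.5, 5 mM DTT, 0.01% Triton X-100. Reaction started with 2 uM Z-FR-AMC; AMC fluorescence (ex 360/em 450 nm) change over 60 s gave rate.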
* hit, by the source's call; ? = inconclusive. Calls come from the whole dose curve; as a rule, active = well fitted curve in the direction sought with a large enough effect; inconclusive = small, poorly fitted or top-dose-only effect, or another doubt; inactive = no such curve, though single readings can be large; an effect the other way counts as inactive or inconclusive. Potency is the fitted concentration of half-maximal effect.

SMILES	Cruzain noTriton	Cruzain Triton
NCc1ccc(C(=O)O)cc1	2%	12%
CC1=N/C(=C\c2ccc([N+](=O)[O-])cc2)C(=O)N1c1ccc(Br)c(C)c1	7.9µM*	-3%
Fc1ccc(CSc2nncn3c2cc2occc23)c(Cl)c1	-5%	-4%
COc1cc(-c2cccs2)cc(=O)c2c(C)oc(C)c12	20µM*	-5%
COc1ccc2c(c1)C1C=CCC1C(c1cc3c(cc1Br)OCO3)N2 (stereo not given)	25µM*	-4%
O=S(=O)(Nc1nc2ccccc2nc1N1CCN(c2ccccc2)CC1)c1ccc(F)cc1	32µM*	-3%
O=C(Cn1c(=O)n(Cc2ccc(C(=O)NCc3ccccc3Cl)cc2)c(=O)c2ccccc21)Nc1ccc(F)c(Cl)c1	7.9µM*	-2%
COc1ccc(C(=O)N/N=C/c2ccc(OC)c(CN3CCCc4ccccc43)c2)cc1	16µM*	-7%
NC(=S)N/N=C/c1ccccc1OCCSc1ccc(Cl)cc1	1µM*	1.4µM*
CCOc1ccc(N2C(=O)CC(Sc3ncccn3)C2=O)cc1 (stereo not given)	-2%	-1%
O=C(N/N=C\C=C\c1ccco1)c1cc(-c2ccc3ccccc3c2)n[nH]1	16µM*	-10%
Cc1ccc(OCC(=O)Nc2ccc(O)c(-c3nc4ccccc4o3)c2)cc1	4µM*	-2%
CN1C(=O)C2(c3ccccc31)N(c1cccc(F)c1)C(=O)CS2(=O)=O (stereo not given)	-7%	-6%
CCC(C(=O)Nc1ccccc1C(=O)OC)n1nc(C)c2c(C)n(-c3ccc(C)cc3)nc2c1=O (stereo not given)	1%	-5%
COc1ccc2ccccc2c1-c1c(OC)ccc2ccccc12	21%	-2%
O=C(CC1S/C(=N/N=C/c2c[nH]c3ccccc23)NC1=O)Nc1ccccc1 (stereo not given)	?	-6%
COC(=O)c1cccc(C23CC4(C2)[C@H](CN(Cc2ccc(C(F)(F)F)cc2)[C@@H]4c2ccccc2)C3c2ccccc2)c1 (stereo not given in full)	-29%	0%
CCOc1ccc(Nc2sc(C(=O)c3ccc(F)cc3)c(N)c2S(=O)(=O)c2ccc(C)cc2)cc1	-11%	-1%
Nc1ccc(Oc2ccc3nc(-c4ccccc4)c(-c4ccc([N+](=O)[O-])cc4)nc3c2)cc1	16µM*	6%
CCOC(=O)C1=C(C)NC(C)=C(C(=O)OCC)C1c1cccs1	7%	-4%
O=C(CN1CCc2ccccc21)NCc1ccc2c(c1)OCO2	-4%	-2%
O=c1[nH]c(-c2ccc(Cl)cc2)nc2c1cnn2-c1ccccc1	25µM*	5%
CC(Sc1oc(-c2cccs2)nc1S(=O)(=O)c1ccccc1)c1ccccc1 (stereo not given)	-21%	-7%
Cc1cccc(-n2ncc3c(N4CCCC(C)C4)ncnc32)c1 (stereo not given)	11%	-2%
Cc1oc(/N=C/c2ccccc2O)c(C#N)c1C	3%	2%
SMILES	Cruzain noTriton	Cruzain Triton
COc1ccccc1NC(=O)Cn1c(=O)n(Cc2ccccc2)c(=O)c2sc3ccccc3c21	0%	-3%
CC(=O)N1CCCc2cc(S(=O)(=O)N(CCN(C)C)Cc3ccccc3)ccc21	-4%	-1%
COC(=O)C1=NN(c2ccccc2)C2(S1)SC(C(C)=O)=C(C)N2c1ccccc1 (stereo not given)	2%	0%
CCCCc1nc(NCc2ccccc2)c(C#N)c2c1COC(C)(C)C2	25µM*	3%
Cc1ccc(Nc2sc(C(=O)c3ccccc3)c(N)c2S(=O)(=O)c2ccccc2)cc1Cl	4µM*	-5%
CC(=O)N1CCN(S(=O)(=O)c2cccc(C(=O)Nc3nc4c(s3)CCCC4)c2)CC1	?	-9%
COc1ccc(-c2cc(C(=O)NC(C)c3ccccc3)c3cc(C(C)C)ccc3n2)cc1 (stereo not given)	-18%	1%
COc1ccc(NC(=O)C2=CC(c3ccc4c(c3)OCO4)=NS(=O)(=O)N2C)cc1	?	-4%
CCc1cccc(NC(=O)C(Cc2ccccc2)NS(=O)(=O)c2cccs2)c1 (stereo not given)	3%	-10%
Cc1cc(C(=O)N/N=C/c2cccc([N+](=O)[O-])c2)c(C)n1-c1ccccc1	-25%	-5%
COc1cc(-c2nnc(SCCOc3ccc(Cl)cc3C)o2)cc(OC)c1OC	9%	-7%
COc1c2c(cc3c1C(NC(N)=O)[N+](C)(C)CC3)OCO2 (stereo not given)	-1%	2%
O=C1c2ccccc2C(=O)N1SC1CCCCC1	6.3µM*	14µM*
Cc1cc(C)nc(N/N=C/C2=C(N3CCOCC3)C(=C\c3ccc(Cl)cc3)/CC2)n1	-21%	-10%
COc1ccc(NC(=O)C(=O)NCCc2csc(-c3ccc(Cl)cc3)n2)cc1OC	2%	-1%
Cc1ccc(-n2ncc3c(N4CCCCCC4)ncnc32)cc1C	16%	0%
CC(C)(C)C1CCc2c(sc(N)c2C(N)=O)C1 (stereo not given)	25µM*	-15%
